# High-throughput results from PubChem BioAssay.
# An excerpt weighted towards active compounds, which were near 11% of everything screened.
# L3MBTL1 block: L3MBTL1 (human) inhibition; Q9Y468; AID 485360; AlphaScreen L3MBTL1–H3K9me1 peptide binding; hit rate 0.66% among 230,000; Potency, µM (highest dose often 57.1 µM), for inactives: top-dose activity, negative = inhibition, usual class: inhibitors; further: potency means the concentration at half of the fitted maximal effect; on the % scale 0 is the no-effect control and ±100 the full control effect; nearly all actives have a fitted effect of over 60% in size
#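 First, the protein-peptide complex forms for 30 min at room temperature (L3MBTL1 50 nM, biotinylated H3K9me1 peptide 75 nM). Next, compounds are pin-transferred and incubated 30 min. Finally, AlphaScreen beads are added and read after 30 min.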
# BAZ2B inh: BAZ2B (human) inhibition; Q9UIF8; AlphaScreen BAZ2B-H3K14Ac peptide displacement; Potency, µM (top dose mostly 114 µM), for the others: top-dose activity change, negative = inhibition, hits mostly inhibitors; hit rate 4.4% among 360,000; AID 504333; further: potency means the concentration at half of the fitted maximal effect; on the % scale 0 is the no-effect control and ±100 the full control effect; nearly all actives have a fitted effect of over 60% in size
#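 Compounds, titrated to a top concentration of 110 uM, were incubated 30 min at room temperature with preformed BAZ2B/acetyl-K14 H3 peptide complex (50 nM each). Proximity signal was measured by AlphaScreen after 20 min with beads.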
# JMJD2A Tudor inh: inhibitors of human JMJD2A Tudor domain. Potency, µM (doses to about 114 µM), inactives show at the highest dose activity change, negative = inhibition, actives largely listed as inhibitors. AlphaScreen JMJD2A-Tudor / H3K4me3 peptide binding. hit rate 4.4% among 390,000; further: potency means the concentration at half of the fitted maximal effect; on the % scale 0 is the no-effect control and ±100 the full control effect; nearly all actives have a fitted effect of over 50% in size
# HP1b chromo inh: blocks HP1-beta chromodomain binding to methylated histone tails | P83916 | AlphaScreen HP1-beta / biotin-H3K9me3 peptide binding | Potency, µM (series often up to 114 µM), for the others: at the top dose activity change, negative = inhibition, hits mostly inhibitors | hit rate 0.56% among 390,000 | AID 540317; further: potency means the concentration at half of the fitted maximal effect; nearly all actives have a fitted effect of over 70% in size
# Target sequence (P83916 whole entry, looked up): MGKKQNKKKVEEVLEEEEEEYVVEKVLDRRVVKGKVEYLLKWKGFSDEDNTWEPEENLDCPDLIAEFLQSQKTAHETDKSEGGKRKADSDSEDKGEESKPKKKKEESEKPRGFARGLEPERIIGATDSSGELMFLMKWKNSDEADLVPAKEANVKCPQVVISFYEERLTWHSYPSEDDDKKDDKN
#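 Compound inhibition of the preformed complex between 50 nM HP1-beta and 50 nM biotinylated H3K9me3 peptide was read by AlphaScreen. Buffer was PBS pH 7.4 with 0.01% Tween-20. Incubations ran 30 min at room temperature, with 10 ug/mL donor/acceptor beads.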
# G9a block: blocks human histone lysine methyltransferase G9a; Q96KQ7; G9a H3K9 monomethylation, AlphaScreen, 2 h; Potency, µM (top dose mostly 102 µM), inactives show at the highest dose activity, negative = inhibition, usual class: inhibitors; hit rate 8.8% among 350,000; AID 504332; further: potency means the concentration at half of the fitted maximal effect; on the % scale 0 is the no-effect control and ±100 the full control effect; nearly all actives have a fitted effect of over 75% in size
#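 AlphaScreen detection with an anti-monomethyl H3K9 antibody quantified product after a 2 h room-temperature reaction containing 500 nM biotinylated H3K9 peptide, 20 µM SAM and 20 nM enzyme, which had been preincubated 15 min with compound.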
# PI5P4Ka inh: inhibitors of human PI5P4K alpha; hit rate 1.2% among 330,000; PI5P4Kalpha enzyme, ADP-Glo luminescence, 60 min; hits give low values; AID 652105; P48426; max response, %; active means max response of -50% or lower; inconclusive means between -30% and -50%; inactive means -30% or higher; further: value at the top dose of about 77 µM; on the % scale 0 is the no-effect control and ±100 the full control effect
# Target sequence (P48426 whole entry, looked up): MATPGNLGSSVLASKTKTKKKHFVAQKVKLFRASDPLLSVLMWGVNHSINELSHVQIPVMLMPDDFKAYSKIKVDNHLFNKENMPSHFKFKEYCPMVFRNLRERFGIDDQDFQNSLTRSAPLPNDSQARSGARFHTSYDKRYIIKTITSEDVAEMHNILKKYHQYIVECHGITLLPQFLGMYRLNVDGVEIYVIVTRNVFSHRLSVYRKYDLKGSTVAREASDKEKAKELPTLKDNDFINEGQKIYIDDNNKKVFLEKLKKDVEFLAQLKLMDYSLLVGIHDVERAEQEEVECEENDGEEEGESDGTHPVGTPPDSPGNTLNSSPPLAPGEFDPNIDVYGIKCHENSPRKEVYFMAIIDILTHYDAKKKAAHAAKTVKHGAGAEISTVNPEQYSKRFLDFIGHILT
#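 qHTS, 1536-well: enzyme/substrate mix, compound by pin tool, 5 microM ATP final; RT 60 min; ADP-Glo reagents 1 (45 min) then 2 (30 min); luminescence.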
# An asterisk follows results filed as active; ? = inconclusive; . = no result shown; [ ] = remark or other dose. Unless noted, the call rests on the fitted dose curve; in most records, active means well fitted inhibition curve with a large enough effect; inconclusive means small, poorly fitted or top-dose-only effect; inactive means no such curve, though single readings can be large or run the other way.
SMILES,L3MBTL1 block,BAZ2B inh,JMJD2A Tudor inh,HP1b chromo inh,G9a block,PI5P4Ka inh
CCCCc1n[nH]c(=S)n1Cc1ccccc1,3%[11.4 µM],-27%,4µM*,8%,?,0
O=C(/C=C/c1c(F)cccc1Cl)c1ccc(O)cc1,-9%,-24%,-15%,27%,-22%,-29
CCCCCCC(=O)Nc1cc2nc3c(nc2cc1C)c(=O)n(C)c(=O)n3C,.,-1%,-2%,67%,29%[59 µM],.
CCCC(C)c1nnc(NC(=O)CCS(=O)(=O)Cc2ccccc2)s1 (stereo unspecified),.,-4%,-26%,-19%,25µM*,-11
Cn1cccc1/C=N/n1c(-c2ccc(C(C)(C)C)cc2)n[nH]c1=S,?,45µM*,50µM*,50µM*,7.9µM*,4
CCOc1ccc(CNC(=O)CN2C(=O)C3CCCCN3c3ccc(C(=O)N4CCCC4)cc32)cc1 (stereo unspecified),.,11%,-11%,43%[57 µM],8%[59 µM],.
NCC[C@H](O)C(=O)N[C@H]1C[C@@H](N)[C@@H](O[C@H]2O[C@@H](CN)[C@@H](O)[C@@H](O)[C@@H]2O)[C@@H](O)[C@@H]1O[C@H]1O[C@@H](CO)[C@@H](O)[C@@H](N)[C@@H]1O,.,.,.,.,27%[21.5 µM],.
COc1cccc2cc(C(=O)C3=C(O)C(=O)N(CCCN(C)C)C3c3ccncc3)oc12 (stereo unspecified),-3%,-7%,.,.,?,.
Cn1c(=O)c2ncn(CC(=O)NC3CCCCCC3)c2n(C)c1=O,4%,-4%,3%,14%,14µM*,9
COCCCNC(=O)CC(c1cc(OC)c(OC)c(OC)c1)N1Cc2ccccc2C1=O (stereo unspecified),.,-14%,-7%,16%,-1%[59 µM],.
COCCCN1C(=O)/C(=C\c2cccs2)C(C(=O)OC)=C1C,.,?,-34%,-3%,?,2
O=C(O)/C(=C\c1ccc(Cl)c([N+](=O)[O-])c1)c1ccc(S(=O)(=O)N2CCCC2)s1,-24%,56µM*,?,-2%,-4%[2.33 µM],-25
O=S(=O)(c1nccs1)N1CCN(c2nc(-c3cccs3)nc3ccccc23)CC1,.,.,-18%,37%,.,.
CNC(=O)CSc1nnc(COc2ccc([N+](=O)[O-])cc2)n1C,.,56µM*,-6%,60%,19%[59 µM],-1
CCNC(=S)NNC(=O)Nc1ccccc1,.,6%,32µM*,?,3.2µM*,.
CCOc1ccc(S(=O)(=O)NCCc2csc3nc(-c4cccc(C)c4)nn23)cc1,.,-2%,-7%,21%,1%[59 µM],.
O=C1CC(c2ccccc2)Cc2[nH]c(=O)c(-c3nc(-c4cccc(Cl)c4)cs3)cc21 (stereo unspecified),.,12%,17%,50%,17%[59 µM],.
O=C(NC(=S)Nc1ncccn1)c1ccccc1Cl,2%,-26%,?,21%,79µM*,-4
COc1ccc(S(=O)(=O)N(CCO)c2ccccc2CN(C)CC=Cc2ccc(Cl)cc2)cc1,.,.,.,.,10%[59 µM],.
CCOc1ccc(N2C(=O)c3[nH]nc(-c4ccc(OC)cc4)c3C2c2cccs2)cc1 (stereo unspecified),.,-33%,-27%,14%,12%[59 µM],.
CC1CCCN(C(=O)Cn2c(=O)n(CC3CCC(C(=O)NC(C)C)CC3)c(=O)c3sccc32)C1 (stereo unspecified),.,18%,-7%,135%,23%[59 µM],.
COc1ccc(N(C(C)C(=O)N(C)Cc2ccccc2)S(C)(=O)=O)cc1 (stereo unspecified),3%,-3%,7%,36%,-8%,1
Cc1ccc(S(=O)(=O)c2cnc(-c3ccccc3)[nH]c2=O)cc1,.,.,-6%,17%,.,.
CCCCCNC(=O)c1cn(CC)c2cc(N3CCN(C)CC3)c(F)cc2c1=O,.,-2%,-10%,-3%,43%[0.501 µM],3
O=C(NCCc1c[nH]c2ccccc12)c1cc([N+](=O)[O-])cc([N+](=O)[O-])c1,.,-3%,-24%,30%,10µM*,-10
SMILES,L3MBTL1 block,BAZ2B inh,JMJD2A Tudor inh,HP1b chromo inh,G9a block,PI5P4Ka inh
O=C(O)c1ccc(N2CC3CC(C2)c2cccc(=O)n2C3)c(NC(=S)Nc2ccc(Br)cc2)c1 (stereo unspecified),.,2%,-21%,-23%,32µM*,-13
O=C(CSc1nnc(NC(=O)C2CC(=O)N(c3ccccc3)C2)s1)NC1CCCC1 (stereo unspecified),.,2%,-3%,14%,1%,-5
CCOc1cc(/C=C(\C#N)C(=O)Nc2ccccc2C(=O)O)ccc1OC(=O)c1ccc(C)cc1,5%,2%,50µM*,14%,.,-4
CCOC(=O)C1Nc2ccc(C(=O)O)cc2C2C=CCC12 (stereo unspecified),-8%[2.29 µM],40µM*,4µM*,7.9µM*,24%[0.501 µM],-69*
O=C(O)c1cccc(-c2ccc(/C=C3/SC(=Nc4ccccc4)N(Cc4cccnc4)C3=O)o2)c1,.,50µM*,45µM*,?,32µM*,-29
CCN(CC)/C(Sc1ccccc1)=C(\C(Cl)=C(Cl)Cl)[N+](=O)[O-],.,50µM*,-34%,-16%,?,-1
COC(=O)c1sccc1NC(=O)C1C2C=CC(O2)C1C(=O)O (stereo unspecified),-8%,-1%,?,54%,-17%[59 µM],-2
COC(=O)c1cc(C)nc(Sc2ccccc2N)n1,-13%,-18%,45µM*,?,3.5µM*,?
Cc1cc(C)cc(NC(=O)CSc2ccc(-c3cccs3)nn2)c1,-3%,-27%,-17%,40%,22µM*,5
COc1ccc(OC)c(C(c2nnnn2C2CCCC2)N2CCN(c3ccccc3F)CC2)c1 (stereo unspecified),-7%,50µM*,-34%,-2%,-5%[59 µM],5
S=c1[nH]ncn1/N=C/c1cccc(Oc2ccccc2)c1,.,-38%,45µM*,?,-123%,-7
COc1ccccc1NC(=O)Cn1c(=O)oc2cc(S(=O)(=O)NCc3ccccc3)ccc21,.,2%,-3%,47%,12%[59 µM],.
Cc1cc(O)c(C(C)C)cc1N=Nc1ccccc1C(=O)O,-9%,?,?,?,40µM*,-57*
O=C(NNC(=S)NC(=O)c1ccccc1[N+](=O)[O-])c1ccc(Cl)cc1Cl,13%,3%,-6%,5%,18µM*,-25
O=C(Nc1ccccc1)c1ccc(-c2ccccc2C(F)(F)F)o1,16%,7%,13%,82%,45µM*,-6
Cc1ccc(NS(=O)(=O)c2ccc(-c3cc(C)no3)cc2)c(Br)c1,.,-1%,9%,46%,?,.
CC1CCN(CCCCOc2ccccc2Br)CC1,-6%,?,16µM*,-17%,10µM*,3
CC(=O)N1CCN(c2ccccc2NC(=O)COc2ccccc2C)CC1,-5%,-15%,-16%,32%,-2%,0
Cc1ccc(-c2csc(N3CCN(CCCn4c(-c5ccncc5)nc5ccccc54)CC3)n2)cc1,-28%,?,?,?,50µM*,16
COc1ccccc1-c1cn(-c2ccccc2)c(=S)[nH]1,.,-28%,-34%,30%,12%,-7
CCOC(=O)CCCN1C(=O)CCn2nc(-c3cn(C)c4ccccc34)cc21,.,-29%,-26%,34%,4%[59 µM],.
